The text below walks through data of PubChem BioAssay (NCI).

The structures appear in SMILES notation. Compounds without any hit were thinned out: in the full panel of roughly 83,000, 20% have a hit.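 48-hour exposure, single concentration, 96-well plates; percent growth endpoint where 0 means no net growth. Active: below 10.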 The source made the active and inactive calls.

In the experiment the test system is NCI-H460 lung. The experiment in a line: NCI-60 one-dose screen, 48 h (100 = growth as untreated, 0 = no growth, -100 = all killed). The conditions noted are these: 10 µM unless noted. The procedure:
Growth inhibition of the NCI-H460 human Non-Small Cell Lung tumor cell line is measured as a screen for anti-cancer activity. Cells are grown in 96 well plates and exposed to the test compound for 48 hours. Compounds are tested at a single concentration, which is 10^-5 M for most compounds. The reported endpoint is percent growth (GI% or GIPRCNT), where numbers from 0 - 100% represent growth inhibition, and numbers from -100% - 0 represent cell death. For example, a value of 40 represents 60% growth inhibition. A value of 0 means no net growth occurred over the course of the experiment. A value of -40 indicates 40% of cells at the beginning of the experiment died by the end of the experiment. A value of -100 means all cells are dead at the end of the experiment.
NCI-60 Human Tumor Cell Lines Screen was performed using the standard one-dose NCI protocol, which is described in more detail at https://dtp.cancer.gov/discovery_development/nci-60/default.htm.
Compounds with GIPRCNT values below 10 were considered active. Activity score was based on GIPRCNT using the following formula: […]
Score is 0 for GIPRCNT values of 100 or above, 50 for GIPRCNT values of 0, and 100 for GIPRCNT values of -100.
Turning to `Cc1cc(NCc2cc(Nc3ccnc4cc(Cl)ccc34)ccc2F)nc(N2CCCC2)n1`, the growth is -51.7% (active).
The result for `NC(=S)N/N=C/Cc1ccccc1` reads 110% (inactive); that for `C=CC(=O)Nc1cccc(Oc2nccc(Nc3nnc(C4CC4)s3)n2)c1`, 95.6% (inactive); that for `NC(=N\N=C/c1ccccc1[N+](=O)[O-])/C(N)=N\N=C/c1ccccc1[N+](=O)[O-]`, 104% (inactive).
As for `COc1ccc(-c2nc3ccc4[nH]ncc4c3c3c2CCCC3)cc1B(O)O`, the figure is 35.3% (inactive); as for `C=C1C(=O)O[C@H]2[C@H]1CC/C(COC(=O)C(=O)c1cn(C)c3ccc(OC)cc13)=C\CC[C@@]1(C)O[C@@H]21`, -76.3% (active).
Regarding `O=C1NC(=Nc2ccc(Cl)cc2)S/C1=C\c1cn(-c2ccccc2)nc1-c1ccccc1`, the growth is 44.6% (inactive).
On to `c1ccc2cc3nc4cc5ccccc5cc4nc3cc2c1`, for which the growth was 99.8% (inactive).
As for `Cc1ccc(NCCN(C)C)c2c(=O)c3ccccc3sc12`, the growth was -14.5% (active).
The result for `C[n+]1cc2c3c(ccc2c2ccc4cc5c(cc4c21)OCO5)OCO3` reads -54.7% (active); that for `CNC(=O)c1cc(Oc2ccc3nc(Nc4ccc(Cl)c(C(F)(F)F)c4)ccc3c2)ccn1`, 55.8% (inactive); that for `Cc1nc2ccccc2n1CC1NC(=O)NC1=O` (stereo not given), 107% (inactive).
As for `N/C(=N\c1nc2ccccc2s1)NC(=O)Nc1cccc(Cl)c1`, the figure is 15.1% (inactive).
As for `CCN(CC)CCn1nc2c3c(cccc3c1=O)-c1ccccc1-2`, the figure is 3.42% (active); as for `CN(C)c1ccc(/C=C/C(=O)c2cccc(Nc3nc(Nc4ccccc4)nc(Nc4ccccc4)n3)c2)cc1`, 98.4% (inactive).
Take `CCCCNC(=O)Oc1ccc2c(=O)c3sc4c(=O)c5ccccc5c(=O)c4c3c(=O)c2c1`: the growth was -74.6% (active).
The result for `Cc1ccc(CCC(=O)Nc2ncc(Cc3cc(Cl)ccc3Cl)s2)o1` reads 5.71% (active); that for `O=C(N/N=C/C=C/c1ccc([N+](=O)[O-])o1)c1cc2ccccc2cc1O`, -14.3% (active); that for `O=C1/C(=C\c2c[nH]c3ccccc23)c2ccccc2N1c1c(Cl)cccc1Cl`, -89.5% (active).
As for `COc1cc(/C=C/C(=O)c2ccc(Nc3nc(Nc4ccc(F)cc4)nc(Nc4ccc(Cl)cc4)n3)cc2)cc(OC)c1OC`, the figure is 55.1% (inactive); as for `O=C1/C(=C\c2cccnc2)SC(=S)N1CCc1ccc(O)cc1`, 18.7% (inactive); as for `CC(C)(C)C(CCc1ccc(Cl)cc1)N1CCN(C2CCCCC2)CC1` (stereo not given), 25.2% (inactive).
As for `O=C1CCC2=C3C4CCCCC4C(=O)C4CCCC(OC2C1)C34` (stereo not given), the figure is -18.6% (active); as for `O=C(c1ccccc1)c1c(/C=C/c2ccccc2)nc2ccccc2c1/C=C/c1ccc(Br)cc1`, 106% (inactive).
For the compound `CCN(CC)c1ccc2nc3c4ccccc4c(=NC(=O)c4ccccc4-c4c5ccc(N(CC)CC)cc5[o+]c5cc(N(CC)CC)ccc45)cc-3oc2c1`, the growth is -54.1% (active).
The result for `Cc1cc(/C=C\c2ccc3ccccc3[n+]2C)c(O)c2ncccc12` reads 4.5% (active).
For the compound `COC(=O)[C@]12CC[C@@H](C)[C@H](C)[C@@H]1C1=CC[C@@H]3[C@@]4(C)C(C=O)=C[C@@](C)(COS(C)(=O)=O)[C@@H]4C(=O)C[C@@]3(C)[C@]1(C)CC2`, the growth was 42.4% (inactive).
As for `O=C(CSc1nnc(-c2ccc(NC(=O)c3cccnc3)cc2)o1)Nc1cccc(Br)c1`, the figure is 103% (inactive); as for `COc1ccc(N=Nc2ccc(O)c(=O)cc2)cc1`, 2.64% (active).
In the case of `COc1ccc(S(=O)(=O)NCCNc2nccc(-c3c(-c4cccc(F)c4)nc4sccn34)n2)cc1`, the growth is 29% (inactive).
The result for `CC(=O)OC1CCC2(C)C(=CC3C4CCC(=O)C4(C)CCC32)C1` (stereo not given) reads 108% (inactive); that for `COc1ccc2nc(NNC(=O)c3cnccn3)c3cccn3c2c1`, -2.09% (active).
The result for `CNC(=O)NCC1OC(n2cnc3c(NC(=O)Nc4ccccc4)ncnc32)C(O[Si](C)(C)C(C)(C)C)C1CC(=O)N(C)OC` (stereo not given) reads 18.1% (inactive).
With `CC(=O)OC[C@H]1OC(Sc2sc(C(=O)c3ccc(Br)cc3)c(N)c2-c2nc3ccccc3s2)[C@H](OC(C)=O)[C@@H](OC(C)=O)[C@@H]1OC(C)=O` (stereo not given in full), the growth is 44.3% (inactive).
As for `CC(=O)c1ccc(NCC(=O)Nc2ccccn2)cc1`, the figure is 104% (inactive); as for `Cc1nn(-c2ccccc2)c(Oc2ccc(Cl)cc2)c1/C=N\N=c1/sc2ccccc2n1C`, 85% (inactive); as for `COc1cccc(-c2nn(-c3ccccc3)cc2-c2ccnc(NCCNC(=O)Nc3ccccc3)c2)c1`, 53.8% (inactive).
With `COc1ccc(N2CCN(c3nc(-c4cc(OC)c(OC)c(OC)c4)nc4ccccc34)CC2)cc1`, the growth is 87% (inactive).
The result for `COc1ccc(/C=c2\nc3n(-c4ccccc4)c4nc5c6c(sc5c(=N)n4n-3c2=O)CCCC6)cc1` reads 98.1% (inactive).
For `COc1cc(/C=C/C(=O)N2CCN(C(=O)c3cc(OC)c(OC)c(OC)c3)CC2)ccc1OCCCN1C(=O)c2cccc3cccc(c23)C1=O`, the growth is 82.6% (inactive).
